High-throughput results deposited in PubChem by National Center for Advancing Translational Sciences (NCATS).
Rows were chosen to be rich in hits. Some 19% of all compounds tested hit in one or more screens of this group.
HT1080NT lethal – kills 2HG-producing HT-1080-NT fibrosarcoma cells. HT-1080-NT fibrosarcoma viability, CellTiter-Glo ATP luminescence, 48 h. Potency, µM (doses to about 46.1 µM), for the others: top-dose activity, negative = less viability, usual class: cytotoxic. actives 1.6% (n = 360,000);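 note: NT is the 2HG producing partner of a matched IDH1 knockdown line; potency is the fitted concentration of half-maximal effect; 0% = DMSO-treated cells and -100% = media-only wells without cells; nearly all actives have a fitted effect of over 55% in size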
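Fibrosarcoma NT cells, 750 per well in 5% FBS RPMI, were exposed to compound for 48 hours. Viability: CellTiter-Glo luminescence.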
HT1080 IDH1KD tx – HT-1080 IDH1 knockdown cell toxicity (counter line) | HT-1080 IDH1 knockdown viability, ATP luminescence, 48 h | Potency, µM (highest dose often 46.1 µM), inactives show top-dose activity, negative = toxicity, hits mostly cytotoxic | actives 2% (n = 360,000) | AID 686971;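 note: potency is the fitted concentration of half-maximal effect; 0% = DMSO wells and -100% = cell-free medium wells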
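In this qHTS, HT-1080 cells depleted of IDH1 are exposed for 48 h at 37 °C to compound titrations. Toxicity is scored from CellTiter-Glo luminescence, with DMSO as full viability and medium alone as none.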
TDP1 cell CPT – DT40-hTDP1 cell growth loss with CPT. chicken DT40 Tdp1-/-;hTDP1 cells + 20 nM CPT, ATP luminescence, 48 h. Potency, µM (series often up to 46.2 µM), without a hit: at the top dose activity change, negative = growth inhibition, most hits filed as inhibitors. actives 12% (n = 420,000); note: potency is the fitted concentration of half-maximal effect; nearly all actives have a fitted effect of over 55% in size
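Chicken DT40 Tdp1-/- cells stably complemented with human TDP1 were seeded at 400 cells/well in medium containing 20 nM camptothecin, exposed to pin-transferred compounds, and grown at 37 °C for at least 48 hr. Viability was read as ATP luminescence.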
TDP1 cell noCPT – qHTS for Inhibitors of human tyrosyl-DNA phosphodiesterase 1 (TDP1): qHTS in cells in absence of CPT; actives 15% (n = 420,000); AID 686978, 2013; DT40 Tdp1-/- hTDP1 cells, no CPT, ATP luminescence, 48 h; Potency, µM (series often up to 46.2 µM), for the others: at the highest dose activity change, negative = growth inhibition, hits mostly inhibitors; note: potency is the fitted concentration of half-maximal effect; nearly all actives have a fitted effect of over 55% in size
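No-CPT arm: Tdp1-/-;hTDP1 DT40 cells (400/well) plus compounds, incubated ≥48 hr at 37 °C. Readout CellTiter-Glo luminescence.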
IL1B secr inh – inflammasome signaling inhibition, IL-1 beta readout; THP-1 LPS/ATP IL-1B secretion, AlphaLISA, 16 h; stronger effect = lower value; activity change, % at 57.5 µM; actives 4.7% (n = 360,000); AID 743279; in the data active = activity change below about -50%; inconclusive = mostly about -30% to -49%
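Secreted IL-1B measured by AlphaLISA bead assay after 16 h compound exposure of THP-1 cells; compounds (final up to 57.5 uM) added 1 h before LPS (250 ng/mL) and ATP (1.25 mM) stimulation; lower signal means less secretion.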
Starred values were filed as active, the others as inactive; ? = inconclusive; nt = no result shown; [ ] = another dose, or the depositor's remark. Unless noted, calls come from the whole dose curve; as a rule, active = well fitted curve in the direction sought with a large enough effect; inconclusive = small, poorly fitted or top-dose-only effect, or another doubt; inactive = no such curve, though single readings can be large; an effect the other way counts as inactive or inconclusive. Unless noted, % is set by controls: 0 for no effect and ±100 for the full control effect.

SMILES	HT1080NT lethal	HT1080 IDH1KD tx	TDP1 cell CPT	TDP1 cell noCPT	IL1B secr inh
Cc1cc(=O)n2[nH]c(C)c(-c3ccc(Cl)cc3)c2n1	?	-26%	23µM*	?	1
O=C(NC(c1ccc(F)cc1)c1ccc2ccccc2n1)C1CCN(CCOc2ccc(Cl)cc2Cl)CC1 (centres undefined)	?	12µM*	16µM*	?	?
CCCCCCCCCC[n+]1ccc(/C=C/c2c[nH]c3ccccc23)cc1	nt	nt	0.32µM*	0.11µM*	nt
COc1ccccc1C(=O)NC(=O)COC(=O)c1ncc(Cl)c(Cl)c1Cl	-2%	0%	?	-5%	10
Cc1ccccc1NC(=O)c1ccc(-c2ccc(Cl)cc2Cl)o1	-5%	-1%	?	13µM*	-11
CC(O)c1nc2ccccc2n1CCCCOc1ccccc1 (centres undefined)	-8%	-1%	-24%	15µM*	-3
COc1ccc([C@H]2CC(=O)C=C(c3ccnc4ccc(Cl)cc34)C2)cc1	18µM*	3.7µM*	8.2µM*	9.2µM*	-12
COc1ccc(N(CC(=O)Nc2cc(C)ccc2OC)S(=O)(=O)c2c(C)noc2C)cc1	?	?	23µM*	?	43
Cc1ccc(NC(=O)c2sc3nc4c(c(-c5ccco5)c3c2N)CCC4)cc1	-6%	-24%	?	?	8
Cc1oc(-c2cccc(Cl)c2)nc1CSc1nnc(C)n2c1cc1occc12	nt	nt	-3%	1%	nt
Cc1ccc(NC(=O)Cn2cccc2)c(C)c1	23%	16%	-12%	-2%	-2
O=C1c2ccccc2C(c2nnnn2-c2ccc3c(c2)OCCO3)N1Cc1ccc(F)cc1 (centres undefined)	-18%	-13%	?	?	42
Fc1ccc(-c2nc3ccccc3c3nc4ccccc4n23)cc1	-4%	-1%	?	?	2
CN(C)CCNC(=O)C(=O)NCC(c1cccnc1)N1CCN(c2ccccc2)CC1 (centres undefined)	nt	nt	7%	-23%	nt
CCOCCC(=O)Nc1ccc2c(c1)c(=O)n(C)n2-c1ccccc1F	17%	7%	-27%	-21%	-1
COc1ccc(-c2ccc(SCC(=O)NCc3ccc4c(c3)OCO4)nn2)cc1OC	?	?	?	29µM*	-95*
Cc1ccc(-c2nnc(SCc3ccc(C#N)cc3)n2Cc2ccco2)cc1	-1%	-21%	26µM*	?	-17
COc1cccc(NC(=O)/C(C#N)=C\c2cn(Cc3ccc(C)cc3)c3ccccc23)c1	nt	nt	10µM*	5.8µM*	nt
CCCN1CNc2c(c(=O)[nH]c(=S)n2CCc2cccc(C)c2C)C1	10%	13%	?	13µM*	nt
CC[C@]12c3[nH]c4cc(CCC(=O)N(C)C)ccc4c3CCN1C(=O)[C@@H](CC(=O)NCCc1ccccn1)C[C@@H]2C(=O)N1CCN(C(=O)C2CC2)CC1	5%	1%	7%	-2%	-20
Cc1ccc(NC(=O)C(NC2CCCc3ccccc32)c2ccccc2)cc1Cl (centres undefined)	-5%	-26%	2.9µM*	18µM*	0
CCOC(=O)c1c(CN2CCN(c3ccccc3)CC2)oc2ccc(O)cc12	-16%	-17%	?	?	67
Clc1cccc(Cc2c(C3CCCCC3)nc3ccc(Br)cn23)c1	?	?	23µM*	?	20
CC(=O)C1=C(C)NC(SCC(=O)c2ccc(Cl)c(Cl)c2)=C(C#N)C1c1ccco1 (centres undefined)	-26%	-2%	?	?	-57*
COc1ccccc1N1CCN(c2nnc(-c3ccc(F)cc3)c3ccccc23)CC1	15%	17%	?	21µM*	-4
SMILES	HT1080NT lethal	HT1080 IDH1KD tx	TDP1 cell CPT	TDP1 cell noCPT	IL1B secr inh
CC1(C)C[C@H](O)[C@]2(CO)[C@H](O)C[C@]3(C)C(=CCC4[C@@]5(C)CC[C@H](O)C(C)(C)C5CC[C@]43C)[C@@H]2C1 (some centres undefined)	21µM*	?	?	23µM*	15
O=C(CSc1nc2c([nH]c3ccccc32)c(=O)n1-c1ccccc1)N1CCCc2ccccc21	nt	nt	0%	1%	nt
C#CCOCCOCCOCCNc1nc(N2CCN(C(=O)CCCCCCCCCCNC(=O)Cn3cc(C[C@@H](C)O)nn3)CC2)nc(N2CCN(C(=O)CCCCCCCCCCNC(=O)[C@@H](CCSC)n3cc(CCO)nn3)CC2)n1	?	21µM*	?	10µM*	2
S=C(Nc1ccc(Cl)cc1)NC1CC2CCC(C1)N2Cc1ccccc1 (centres undefined)	?	18µM*	23µM*	16µM*	-98*
CCCn1nc(C(=O)NC2CC2)c2ccccc2c1=O	0%[9.24 µM]	-3%	-11%	5%	10
CCCNC(=O)c1c(NC(=O)c2ccc(C)cc2)sc2c1CCCCC2	nt	nt	?	-14%	nt
CC(C)CC1C(=O)N(Cc2cn(CC3CCCCC3)nn2)CCS(=O)(=O)N1Cc1ccc(-c2cccc(C#N)c2)cc1 (centres undefined)	-1%	-9%	21µM*	?	-11
COc1ccc(CN2CCC(C(=O)c3ccc(Cl)cc3)CC2)cc1	2%	-3%	23µM*	16µM*	-27
Cc1nn2c(=O)cc(COc3ccc(/C=C(\C#N)C(=O)Nc4ccccc4)cc3Cl)nc2s1	nt	nt	-10%	21µM*	nt
CCN1CCN(CCC(=O)Nc2ccc(Br)cc2)CC1	0%	-6%	-26%	-1%	10
CNC(=S)N/N=C/c1ccccc1Cl	3%	6%	?	?	-50*
O=C1C=C(O)c2cccc(O)c2C1=O	-21%	-2%	26µM*	?	15
CCNC(=O)NC(=O)CSc1ccccc1F	-6%	0%	-19%	-7%	-3
O=[N+]([O-])c1ccc(-c2nc(C(Cl)Cl)c3ccccc3n2)cc1	-4%	11%	0.15µM*	0.16µM*	118
Cn1cc([N+](=O)[O-])c(C(=O)Nc2ccc(Br)cn2)n1	11µM*	7.1µM*	-19%	-6%	-87*
COC(=O)c1cccc(Nc2c(-c3ccc(SC)cc3)nc3nc[nH]n23)c1	nt	nt	-15%	-16%	nt
